# Results filed as inconclusive are left out. Calls of active or inactive are those of the source. The calls were made as follows, unless noted: active = hit-call score of the fitted dose curve at least 0.9, where 1 is the maximum; inactive = score below 0.9.
# What was measured:
# [1] = CCTE_Shafer_MEA_dev_burst_rate: CCTE's Neural Network Formation Assay for Burst Rate, Shafer Lab (AID 2284042);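 as to AC50: potency for loss of burst rate below DMSO control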
# Summary of the method: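 Rat primary cortical cultures on PEI/laminin MEA; compound from plating, re-dosed at DIV 5, 9 media change. Single-electrode bursts/recording length, well mean of active electrodes; AUC over DIV 5–12 recordings; loss-of-signal vs DMSO.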
# [2] = CCTE_Shafer_MEA_dev_bursting_electrodes_number: CCTE's Neural Network Formation Assay for Number of Bursting Electrodes, Shafer Lab (AID 2284043; active = hit-call score of the fitted dose curve at least 0.9, where 1 is the maximum;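 as to AC50: potency is for loss of bursting electrodes relative to DMSO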)
# Summary of the method: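 Rat cortical primary neurons, 48-well MEA, 16 electrodes/well; dosing DIV 0–12, re-dosed with full media change DIV 5, 9. Recordings DIV 5/7/9/12, AxIS adaptive spike detector; bursting electrode = ≥1 burst/2 min. AUC across days; loss of signal vs DMSO.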
# [3] = CCTE_Shafer_MEA_dev_per_burst_interspike_interval: CCTE's Neural Network Formation Assay for Burst Interspike Interval, Shafer Lab (AID 2284044);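 also: mean spike spacing inside bursts as AUC over recordings on days 5 7 9 12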;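 as to AC50: potency for a decrease of within-burst interspike interval below DMSO level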
# Summary of the method: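 Developmental network-formation MEA in primary rat cortical cultures with exposure spanning days 0–12. Within-burst ISI is averaged per well and integrated across recording days by area under the curve, with DMSO as negative control baseline.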
# [4] = CCTE_Shafer_MEA_dev_burst_duration_mean: CCTE's Neural Network Formation Assay for Mean Burst Duration, Shafer Lab (AID 2284045);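 as to AC50: curve fitted for loss meaning shorter burst duration than DMSO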
# Summary of the method: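 Rat cortical cultures, 1.5 x 10^5 cells/well with laminin drop; continuous dosing days 0–12, media plus treatment refreshed DIV 5, 9. AxIS adaptive spike detection; mean single-electrode burst duration, AUC over four recordings, negative direction vs DMSO.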
# [5] = CCTE_Shafer_MEA_dev_interburst_interval_mean: CCTE's Neural Network Formation Assay for Mean Interburst Interval, Shafer Lab (AID 2284046);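 also: well-mean interburst interval of bursting electrodes as AUC over four recording days; curve fitted for decrease in interburst interval relative to DMSO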
# Summary of the method: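 Rat cortical neurons, 1.5 x 10^5 cells/well, 48-well MEA; compound from day 0 through DIV 12, media and treatment renewed DIV 5/9. Recordings DIV 5, 7, 9, 12; well-mean interburst interval → trapezoidal AUC, loss direction vs DMSO.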
# [6] = CCTE_Shafer_MEA_dev_inter_network_spike_interval_mean: CCTE's Neural Network Formation Assay for Mean Inter-network Spike Interval, Shafer Lab (AID 2284047)
# Summary of the method: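 Primary rat cortical neurons on PEI-coated 48-well MEAs (16 electrodes/well) were exposed from plating day 0 to DIV 12, with dosing renewed at DIV 5 and 9. Recordings at DIV 5, 7, 9, 12 were collapsed by trapezoidal AUC, loss-of-signal fit vs DMSO.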
# [7] = CCTE_Shafer_MEA_dev_network_spike_peak: CCTE's Neural Network Formation Assay for Mean Number of Electrodes in Network Spike, Shafer Lab (AID 2284049);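 as to AC50: fitted for loss of signal meaning fewer electrodes in network spikes than DMSO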
# Summary of the method: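 Network-spike peak electrode count from recordings on days 5, 7, 9 and 12 was combined as trapezoidal area under the curve. Rat cortical cultures were treated continuously from plating, with compound renewed at each feed (DIV 5, 9); fits versus DMSO.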
# [8] = CCTE_Shafer_MEA_dev_spike_duration_mean: CCTE's Neural Network Formation Assay for Mean Spike Duration, Shafer Lab (AID 2284051);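 also: mean network spike duration pooled as area under curve over DIV 5 to 12 recordings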;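 as to AC50: potency for a decrease in mean network spike duration versus DMSO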
# Summary of the method: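 Rat cortical primary cultures, 48-well MEA (16 electrodes/well); compound from plating, renewed DIV 5, 9. Network spike duration (AxIS adaptive detector) recorded DIV 5/7/9/12, combined as trapezoidal AUC; loss direction vs DMSO.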
# [9] = CCTE_Shafer_MEA_dev_network_spike_duration_std: CCTE's Neural Network Formation Assay for Standard Deviation of Network Spike Duration, Shafer Lab (AID 2284052);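 also: area under curve of spike duration SD across recording days 5 to 12; hits are decreases in network spike duration SD versus DMSO vehicle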
# Summary of the method: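 Rat cortical cultures, 1.5 x 10^5 cells/well, exposed continuously from plating to DIV 12 with media/compound renewal at DIV 5, 9. Spontaneous activity recorded DIV 5/7/9/12, AxIS adaptive spike detector; AUC across days; negative direction vs DMSO.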
# [10] = CCTE_Shafer_MEA_dev_per_network_spike_spike_number_mean: CCTE's Neural Network Formation Assay for Mean Number of Spikes in a Network Spike, Shafer Lab (AID 2284053);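 as to AC50: fitted as decrease in spikes per network spike relative to DMSO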
# Summary of the method: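 Rat cortical primary cultures on 48-well MEA; compound from day 0, re-dosed with full media change DIV 5, 9. Recorded DIV 5, 7, 9, 12; spikes in 0.05 s window at network-spike peak ÷ total network spikes; AUC; loss vs DMSO.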
# [11] = CCTE_Shafer_MEA_dev_per_network_spike_spike_percent: CCTE's Neural Network Formation Assay for Percent of Spikes in a Network Spike, Shafer Lab (AID 2284054)
# Summary of the method: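 Read-out: percent of spikes falling in a 0.05 s window at network-spike peak, from spontaneous MEA recordings on days 5, 7, 9 and 12; trapezoidal AUC; loss of signal versus DMSO. Rat cortical cultures, compound present throughout.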
# [12] = CCTE_Shafer_MEA_dev_mutual_information_norm: CCTE's Neural Network Formation Assay for Mutual Information Normalization, Shafer Lab (AID 2284091);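 as to AC50: mutual information between electrodes summarised as area under curve across four recording days; potency is for a decrease in mutual information relative to DMSO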
# Summary of the method: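 Neurons from rat cortex were seeded at 1.5 x 10^5 cells/well onto PEI-coated MEAs in a laminin drop, then exposed to compound from day 0 for twelve days. Network recordings on four days gave mutual information, summarised by AUC relative to DMSO.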
# [13] = CCTE_Shafer_MEA_dev_correlation_coefficient_mean: CCTE's Neural Network Formation Assay for Mean Correlation Coefficient, Shafer Lab (AID 2284093);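 as to AC50: well mean pairwise spike train correlation integrated as AUC over recording days 5 to 12; potency fitted for loss of correlation relative to DMSO vehicle wells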
# Summary of the method: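 Rat cortical cultures, 1.5 x 10^5 cells/well, dosed from day 0 for 12 days. Spontaneous spikes recorded DIV 5/7/9/12; electrode-pair correlation coefficients averaged, AUC taken. Fit in loss direction vs DMSO.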
# [14] = IUF_NPC1a_proliferation_area_72hr: Leibniz Research Institute for Environmental Medicine (IUF) 72-hour Neural Progenitor Cell Proliferation Area Assay (NPC1a) (AID 2284208)
# Summary of the method: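 Proliferation is scored as sphere area gain in primary human fetal neural progenitors treated for 72 h in EGF/FGF-containing medium. Viability, LDH and BrdU readouts come from the same wells.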
# [15] = IUF_NPC1_viability_72hr: Viability Assessment at 72 hours in the Leibniz Research Institute for Environmental Medicine (IUF) Neural Progenitor Cell Proliferation Assay (NPC1) (AID 2284209)
# Summary of the method: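 Viability was measured by resazurin-to-resorufin fluorescence (alamar blue) after 72 h of continuous exposure without compound renewal. Each well held one hNPC sphere (gestational week 16-19 fetal cortex, 0.25-0.35 mm) cultured in EGF/FGF proliferation medium at 37C and pH 7.2-7.6.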
# [16] = CCTE_Mundy_HCI_Cortical_Synap_Neur_Matur_NeuriteSpotCountPerNeuriteLength: CCTE's Synaptogenesis and Neurite Maturation Assay in rat cortical cells for Neurite Spot Count per Neurite Length, Mundy Lab (AID 2284210)
# Summary of the method: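 Read-out: synaptophysin puncta counted along MAP2-stained neurites, normalised to neurite length, by automated high-content imaging. Rat cortical cells; AraC DIV 5; chemical dosing DIV 7; termination DIV 12. DMSO baseline.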
# [17] = CCTE_Mundy_HCI_Cortical_NOG_NeuriteLength: CCTE's Neurite Outgrowth Assay in rat cortical cells for Neurite Length, Mundy Lab (AID 2284213);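 as to AC50: neurites imaged about 48 to 50 h after chemical exposure began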
# Summary of the method: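 First, rat primary cortical cells were plated and, 2 h later, given test chemical as a 1/10 dilution. Finally, βIII-tubulin immunostaining enabled automated imaging of neurite length.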
# [18] = CCTE_Mundy_HCI_Cortical_Synap_Neur_Matur_NeuriteLength: CCTE's Synaptogenesis and Neurite Maturation Assay in rat cortical cells for Neurite Length, Mundy Lab (AID 2284214)
# Summary of the method: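 Neurite length quantified by automated high-content imaging of MAP2, synaptophysin and Hoechst staining. Rat cortical cells received chemical from DIV 7 to DIV 12 […], glial growth arrested by AraC at DIV 5; DMSO baseline.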
# [19] = CCTE_Mundy_HCI_Cortical_Synap_Neur_Matur_NeuriteSpotCountPerNeuron: CCTE's Synaptogenesis and Neurite Maturation Assay in rat cortical cells for Neurite Spot Count per Neuron Count, Mundy Lab (AID 2284215)
# Summary of the method: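 Synapse density is scored as synaptophysin spots along neurites per neuron in fixed rat cortical neurons, measured at DIV 12 after chemical dosing at DIV 7. DMSO is the negative control and activity baseline.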
# [20] = CCTE_Mundy_HCI_Cortical_Synap_Neur_Matur_SynapseCount: CCTE's Synaptogenesis and Neurite Maturation Assay in rat cortical cells for Synapse Count, Mundy Lab (AID 2284218)
# Summary of the method: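 High-content imaging of synaptophysin puncta per MAP2-positive neuron (Hoechst nuclei) in rat cortical cells exposed DIV 7–12 after glial arrest with AraC at DIV 5; decrease relative to DMSO scored.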
smiles,measurement,setting,value
Cc1ccc(OP(=O)(Oc2ccc(C)cc2)Oc2ccc(C)cc2)cc1 (tested in a mixture with another compound),outcome,[1],inactive
same,outcome,[2],inactive
same,outcome,[3],inactive
same,outcome,[4],inactive
same,outcome,[5],inactive
same,outcome,[6],inactive
same,outcome,[7],inactive
same,outcome,[8],inactive
same,outcome,[9],inactive
same,outcome,[10],inactive
same,outcome,[11],inactive
same,outcome,[12],inactive
same,outcome,[13],inactive
same,outcome,[14],inactive
same,outcome,[15],inactive
same,AC50,[16],15 µM (active)
same,AC50,[17],21.4 µM (active)
same,outcome,[18],inactive
same,AC50,[19],15 µM (active)
same,AC50,[20],15 µM (active)
CC1(C)[C@H](C(=O)O[C@H](C#N)c2cccc(Oc3ccccc3)c2)[C@@H]1C=C(Br)Br,AC50,[1],3.86 µM (active)
same,AC50,[2],3.71 µM (active)
same,AC50,[3],15 µM (active)
same,AC50,[4],5.29 µM (active)
same,outcome,[5],inactive
same,outcome,[6],inactive
same,AC50,[7],7.55 µM (active)
same,AC50,[8],6.4 µM (active)
same,AC50,[9],3.82 µM (active)
same,AC50,[10],3.96 µM (active)
same,AC50,[11],1.8 µM (active)
same,AC50,[12],0.641 µM (active)
same,AC50,[13],2.04 µM (active)
same,outcome,[14],inactive
same,outcome,[15],inactive
same,outcome,[16],inactive
same,outcome,[17],inactive
same,AC50,[18],8.82 µM (active)
same,AC50,[19],7.04 µM (active)
same,AC50,[20],6.79 µM (active)
